In PubChem BioAssay (EPA / NIEHS):
The source made the active and inactive calls. Rule for the calls: active = hit-call score of the fitted dose curve at least 0.9, where 1 is the maximum; inactive = score below 0.9.

read-out: X-box binding protein 1 (XBP1), XBP1 (gene 7494); assay: LTEA_HepaRG_XBP1: Life Technologies and Expression Analysis (LTEA) Assay for X-box binding protein 1 (XBP1) using HepaRG (AID 2283540); conditions: mRNA level, 48 h; actives raise or lower the signal
Protocol: LTEA_HepaRG is a cell based, multiplexed-readout assay that uses HepaRG, a human liver cell line, with measurements taken at 48 hours after chemical dosing on a 96-well plate.LTEA_HepaRG_XBP1 is one of 102 assay component(s) measured in the LTEA HepaRG cell culture assay. It is a marker of Diseases associated with XBP1 including Major Affective Disorder 7 and Bipolar Disorder.Data from the assay component LTEA_HepaRG_XBP1 was analyzed into 1 endpoint. This assay endpoint, LTEA_HepaRG_XBP1, was analyzed with bidirectional fitting relative to DMSO as the negative control and baseline of activity. Using a type of inducible reporter, measures of mRNA induction for gain or loss-of-signal activity can be used to understand regulation of transcription factor activity. To generalize the intended target to other relatable targets, this assay endpoint is annotated to the dna binding intended target family, where the subfamily is basic leucine zipper.
A total of 1060 chemcials from the ToxCast library were tested in eight-point concentration-response experiments. Cell culture and cytotoxicity assays were conducted at Thermo Fisher Scientific's Custom Services facility (Madison, WI). A single lot of human HepaRG cells (Thermo Fisher Scientific, Frederick, MD) was used for the cell culture experiments. 96-well format collagen type I coated plates of human HepaRG cells were prepared using established methods. Briefly, cryopreserved HepaRG cells were thawed, plated at a density of approximately 100,000 cells/well in HepaRG Thaw, Plate, and General Purpose media (HPRG770, Thermo Fisher Scientific), and incubated for 48 hours. 0.5% DMSO was selected as vehicle control to balance the requisite need of DMSO in HepaRG cultures to maintain differentiation (for example, baseline metabolism, proportions of hepatocytes vs. cholangiocytes), while enabling further hepatic receptor pathway activation (for example, PXR and CAR) in response to chemical exposure. 48 hours after plating, the culture medium was replaced with HepaRG Serum-Free Incudtion Media. Cells were exposed to each test chemical in duplicate and maintained in CO2 incubators for another 48 hours. Chemical plates were thawed to room temperature and 200x concentrations of treatment groups were prepared. 8-point conentration-reponse curves were made with the highest exposure at 100 uM, followed by half-log dilutions, all in 0.5% DMSO. Each test plate contained variouse controls, induction positive controls (1mM phenobarbital), cytotoxicity positive controls ([…] aflatoxin B1), vehicle controls (0.5% DMSO), and total lysis controls (0.5% DMSO). Cell morphology images were taken using an Essen IncuCyte FLR automated microscope, with six 96-well plates imaged in about 24 minutes. Images were captured and exported and JPEG files. Spent culture media was transfered to black-well plates for the LDH assay, and remaining media was sorted at -80 C for later use. Cells were treated with RLT buffer and frozen until shipped for gene expression analysis. Total RNA was isolated from the cell suspension in 75 uL of Buffer RLT (Qiagen, Germantown, MD 20874) by Quintiles/Expression Analysis (Durham, NC) using a custom isolation procedure. Total RNA from each plate well was transferred to a preamplification plate. Fluidigm's 96.96 Dynamic ArrayTM (Fluidigm, Amsterdam, the Netherlands) technology was used for gene expression analyses by quantitative reverse transcription polymerase chain reaction (qRT-PCR, performed by Quintiles/Expression Analysis, Durham, NC)89. Standard TaqManTM Assays (Applied Biosystems/ThermoFisher Scientific, Foster City, CA) were used to assess the expression of 93 genes selected based on their selectivity and sensitivity to important hepatic receptors known to be modulated by environmental chemicals; importance in human hepatocyte functionality; and hepatotoxicity. […]

Structure (SMILES) | AC50 | outcome
CC[C@H](C)[C@H]1O[C@]2(C=C[C@@H]1C)C[C@@H]1C[C@@H](C/C=C(\C)[C@@H](O[C@H]3C[C@H](OC)[C@@H](O[C@H]4C[C@H](OC)[C@@H](NC)[C@H](C)O4)[C@H](C)O3)[C@@H](C)/C=C/C=C3\CO[C@@H]4[C@H](O)C(C)=C[C@@H](C(=O)O1)[C@]34O)O2 | 12.8 µM (active) | 
CNC(=O)ON=C(C)SC |  | inactive
CCc1cnc(C2=NC(C)(C(C)C)C(=O)N2)c(C(=O)O)c1 (stereo not given) |  | inactive
CCC(=O)Nc1ccc(Cl)c(Cl)c1 |  | inactive
CCCCOC(=O)[C@@H](C)Oc1ccc(Oc2ccc(C#N)cc2F)cc1 |  | inactive
C#CC(C)(C)NC(=O)c1cc(Cl)cc(Cl)c1 |  | inactive
FC(F)C(F)(F)OCC(Cn1cncn1)c1ccc(Cl)cc1Cl (stereo not given) | 86.9 µM (active) | 
CCc1cccc(CC)c1N(COC)C(=O)CCl |  | inactive
CN(C)[C@@H]1C(=O)C(C(N)=O)=C(O)[C@@]2(O)C(=O)C3=C(O)c4c(O)cccc4[C@@](C)(O)[C@H]3[C@H](O)[C@@H]12 |  | inactive
Nc1c(Cl)cc([N+](=O)[O-])cc1Cl |  | inactive
C[N+]1(C)CCCCC1 |  | inactive
CNC(=O)Oc1cccc2c1OC(C)(C)O2 |  | inactive
COc1ccc(C(=CC(=O)N2CCOCC2)c2ccc(Cl)cc2)cc1OC |  | inactive
O=[N+]([O-])c1cc(C(F)(F)F)c(Cl)c([N+](=O)[O-])c1Nc1ncc(C(F)(F)F)cc1Cl |  | inactive
CCOP(=S)(Oc1cnc(C(C)(C)C)nc1)OC(C)C (stereo not given) | 50 µM (active) | 
CN(C)C(=O)Nc1cccc(C(F)(F)F)c1 |  | inactive
CCCCN(CC)c1c([N+](=O)[O-])cc(C(F)(F)F)cc1[N+](=O)[O-] |  | inactive
O=C(O)c1cc(Oc2ccc(C(F)(F)F)cc2Cl)ccc1[N+](=O)[O-] |  | inactive
COc1cc(OC)nc(Sc2cccc(Cl)c2C(=O)O)n1 |  | inactive
CCCOc1nn(C(=O)NS(=O)(=O)c2ccccc2C(=O)OC)c(=O)n1C |  | inactive

Structure (SMILES) | AC50 | outcome
CCOC(=O)CC(SP(=O)(OC)OC)C(=O)OCC (stereo not given) |  | inactive
S=C1NCCN1 |  | inactive
CCCSP(=O)(OCC)Oc1ccc(Br)cc1Cl (stereo not given) |  | inactive
CCOP(=S)(OCC)Oc1ccc2c(C)c(Cl)c(=O)oc2c1 |  | inactive
CNc1cnn(-c2cccc(C(F)(F)F)c2)c(=O)c1Cl |  | inactive
CC1=NNC(=O)N(/N=C/c2cccnc2)C1 |  | inactive
CC(Oc1cccc(Cl)c1)C(=O)O (stereo not given) |  | inactive
CC(COc1ccc(Oc2ccccc2)cc1)Oc1ccccn1 (stereo not given) |  | inactive
CC(C)=CC1C(C(=O)OCN2C(=O)C3=C(CCCC3)C2=O)C1(C)C (stereo not given) |  | inactive
Nc1nc(N)nc(NC2CC2)n1 |  | inactive
CC(C)[C@H](C(=O)O[C@H](C#N)c1cccc(Oc2ccccc2)c1)c1ccc(Cl)cc1 |  | inactive
CCOP(=S)(OCC)SCCSCC |  | inactive
CCCOCC(=Nc1ccc(Cl)cc1C(F)(F)F)n1ccnc1 |  | inactive
CCCCOC(=O)c1ccccc1C(=O)O |  | inactive
CCOP(=S)(OCC)Oc1ccc([N+](=O)[O-])cc1 |  | inactive
CCOP(=S)(OCC)OC(Cl)C(Cl)(Cl)Cl (stereo not given) |  | inactive
CCCCSP(=O)(SCCCC)SCCCC |  | inactive
CCOP(=O)(OCC)Oc1cc(C)nc(C(C)C)n1 |  | inactive
CN(C)NC(=O)CCC(=O)O |  | inactive
CCc1cccc(C)c1N(C(=O)CCl)C(C)COC (stereo not given) |  | inactive
